Measured values published in the supplement of paper PMC8728848.
Many of the other results were omitted from the sample, so the strongest signals are more common in it than they were.

Columns and labels:
Assay in all cases: glycan array binding signal (z-score within array); higher = stronger binding
Conditions in all cases: glycan notation: IUPAC condensed, linker removed
[1] = molecular target: Fuc(a1-2)Gal(b1-3)[Fuc(a1-4)]GlcNAc(b1-2)Man(a1-3)[Fuc(a1-2)Gal(b1-3)[Fuc(a1-4)]GlcNAc(b1-2)Man(a1-3)]Man(b1-4)GlcNAc(b1-4)GlcNAc
In short: (§1)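 From the Consortium for Functional Glycomics database, 3228 arrays were curated, keeping only those whose protein sequence was available. Binding is given as a within-array Z-score averaged across arrays sharing a protein sequence and across linkers. Negative Z-scores can be read as non-binding.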

[2] = molecular target: Fuc(a1-2)Gal(b1-3)[Fuc(a1-4)]GlcNAc(b1-3)[Gal(b1-4)GlcNAc(b1-6)]Gal(b1-4)Glc
In short: as §1

[3] = molecular target: Fuc(a1-2)[Gal(a1-3)]Gal(b1-3)GlcNAc
In short: as §1

[4] = molecular target: Fuc(a1-2)[Gal(a1-3)]Gal(b1-3)GlcNAc(b1-6)GalNAc
In short: as §1

[5] = molecular target: Fuc(a1-2)[Gal(a1-3)]Gal(b1-4)GlcNAc(b1-6)GalNAc
In short: as §1

[6] = molecular target: Fuc(a1-3)[Gal(b1-4)]GlcNAc(b1-3)Gal(b1-4)[Fuc(a1-3)]GlcNAc
In short: as §1

Gal(a1-3)Gal(b1-3)GlcNAc = molecular target: Gal(a1-3)Gal(b1-3)GlcNAc
In short: as §1

[7] = molecular target: Gal(a1-3)[Gal(a1-4)]Gal(b1-4)GlcNAc
In short: as §1

Gal(b1-2)Gal = molecular target: Gal(b1-2)Gal
In short: as §1

Gal(b1-3)GalNAc = molecular target: Gal(b1-3)GalNAc
In short: as §1

[8] = molecular target: Gal(b1-3)GalNAc(a1-3)[Fuc(a1-2)]Gal(b1-4)GlcNAc
In short: as §1

[9] = molecular target: Gal(b1-3)GlcNAc(b1-2)Man(a1-3)[Gal(b1-3)GlcNAc(b1-2)Man(a1-6)]Man(b1-4)GlcNAc(b1-4)[Fuc(a1-6)]GlcNAc
In short: as §1

[10] = molecular target: Gal(b1-3)[Fuc(a1-4)]GlcNAc(b1-2)Man
In short: as §1

[11] = molecular target: Gal(b1-4)GlcNAc(b1-2)[Gal(b1-4)GlcNAc(b1-6)]Man(a1-6)[GlcNAc(b1-4)][Gal(b1-4)GlcNAc(b1-2)[Gal(b1-4)GlcNAc(b1-4)]Man(a1-3)]Man(b1-4)GlcNAc(b1-4)[Fuc(a1-6)]GlcNAc
In short: as §1

[12] = molecular target: Gal(b1-4)GlcNAc(b1-3)Gal(b1-4)GlcNAc(b1-2)Man(a1-3)[Gal(b1-4)GlcNAc(b1-3)Gal(b1-4)GlcNAc(b1-2)Man(a1-6)]Man(b1-4)GlcNAc(b1-4)GlcNAc
In short: as §1

[13] = molecular target: Gal(b1-4)GlcNAc(b1-3)Gal(b1-4)GlcNAc(b1-3)[Gal(b1-4)GlcNAc(b1-3)Gal(b1-4)GlcNAc(b1-6)]GalNAc
In short: as §1

[14] = molecular target: Gal(b1-4)GlcNAc(b1-6)[Gal(b1-3)]GalNAc
In short: as §1

Gal3S(b1-4)Glc = molecular target: Gal3S(b1-4)Glc
In short: as §1

Gal4S6S(b1-4)GlcNAc = molecular target: Gal4S6S(b1-4)GlcNAc
In short: as §1

GalNAc(b1-3)Gal = molecular target: GalNAc(b1-3)Gal
In short: as §1

GalNAc(b1-4)Gal(b1-4)Glc = molecular target: GalNAc(b1-4)Gal(b1-4)Glc
In short: as §1

GlcA(b1-3)GlcNAc = molecular target: GlcA(b1-3)GlcNAc
In short: as §1

[15] = molecular target: GlcA3S(b1-3)Gal(b1-4)GlcNAc(b1-2)Man
In short: as §1

[16] = molecular target: GlcNAc(a1-3)Gal(b1-4)GlcNAc
In short: as §1

[17] = molecular target: GlcNAc(a1-4)Gal(b1-4)GlcNAc(b1-3)Gal(b1-4)[Fuc(a1-3)]GlcNAc(b1-3)Gal(b1-4)[Fuc(a1-3)]GlcNAc
In short: as §1

[18] = molecular target: GlcNAc(b1-3)Gal(b1-4)GlcNAc(b1-6)[Gal(b1-3)]GalNAc
In short: as §1

[19] = molecular target: Man(a1-2)Man(a1-3)[Man(a1-6)]Man(a1-6)[Man(a1-2)Man(a1-3)]Man(b1-4)GlcNAc(b1-4)GlcNAc
In short: as §1

[20] = molecular target: Man(a1-2)Man(a1-6)[Man(a1-3)]Man(a1-6)[Man(a1-2)Man(a1-2)Man(a1-3)]Man(b1-4)GlcNAc(b1-4)GlcNAc
In short: as §1

[21] = molecular target: Man(a1-3)[Man(a1-6)]Man(a1-6)[Man(a1-3)]Man
In short: as §1

[22] = molecular target: Neu5Ac(a2-3)Gal(b1-4)GlcNAc(b1-2)Man
In short: as §1

[23] = molecular target: Neu5Ac(a2-3)Gal(b1-4)GlcNAc(b1-2)Man(a1-3)[Neu5Ac(a2-3)Gal(b1-4)GlcNAc(b1-2)Man(a1-6)]Man(b1-4)GlcNAc(b1-4)GlcNAc
In short: as §1

[24] = molecular target: Neu5Ac(a2-3)Gal(b1-4)GlcNAc(b1-3)Gal(b1-4)GlcNAc
In short: as §1

[25] = molecular target: Neu5Ac(a2-3)Gal(b1-4)[Fuc(a1-3)]GlcNAc(b1-6)[Neu5Ac(a2-3)Gal(b1-3)]GalNAc
In short: as §1

[26] = molecular target: Neu5Ac(a2-3)Gal6S(b1-4)GlcNAc
In short: as §1

[27] = molecular target: Neu5Ac(a2-6)Gal(b1-4)GlcNAc(b1-2)Man(a1-3)[Neu5Ac(a2-6)Gal(b1-4)GlcNAc(b1-2)Man(a1-6)]Man(b1-4)GlcNAc(b1-4)[Fuc(a1-6)]GlcNAc
In short: as §1

[28] = molecular target: Neu5Ac(a2-6)Gal(b1-4)GlcNAc(b1-2)[Neu5Ac(a2-6)Gal(b1-4)GlcNAc(b1-4)]Man(a1-3)[GlcNAc(b1-4)][Neu5Ac(a2-6)Gal(b1-4)GlcNAc(b1-2)[Neu5Ac(a2-6)Gal(b1-4)GlcNAc(b1-6)]Man(a1-6)]Man(b1-4)GlcNAc(b1-4)GlcNAc
In short: as §1

[29] = molecular target: Neu5Ac(a2-8)Neu5Gc(a2-3)Gal(b1-4)GlcNAc
In short: as §1

B1: SSP1 (Sclerotinia sclerotiorum), XP_001584968 (protein)
chain: MGSSHHHHHHSSGLVPRGSHMSLLTTELACTSAPDQVLHLFFQDGQNILEARSPDGGNVWTTQDTIIAKDGDYNGSSMTCYYVDKDANFDNQPSIHLLYMNKDKQLTEKVKRMKGDNPIWEDAKVPDEVRKGPEQYSKLTSGSFNQGTGWNPNGSQWAYFSASKDGKMGIVEIRRTPKDPWHTETILEEKWGDELPGTALACVIGNGKIRVFLQHHDYSIILYENQNNTWHDRGTFIPKDKVQATTPLACTMTKDGSVHLFYVSKSNKIIHCTDGKKEEELINFFPGSKLGATSVENKITLFFRNLNPVNEVGTLENENGSWKHGTTVIPA
glycan array binding signal (z-score) [1]: 0.937
glycan array binding signal (z-score) [2]: -0.405
glycan array binding signal (z-score) [3]: 0.084
glycan array binding signal (z-score) [4]: 7.05
glycan array binding signal (z-score) [5]: -0.15
glycan array binding signal (z-score) [6]: -0.07
glycan array binding signal (z-score) (Gal(a1-3)Gal(b1-3)GlcNAc): 2.88
glycan array binding signal (z-score) [7]: 2.85
glycan array binding signal (z-score) (Gal(b1-2)Gal): 0.5
glycan array binding signal (z-score) (Gal(b1-3)GalNAc): -0.111
glycan array binding signal (z-score) [8]: 3.1
glycan array binding signal (z-score) [9]: 5.12
glycan array binding signal (z-score) [10]: -0.358
glycan array binding signal (z-score) [11]: 0.197
glycan array binding signal (z-score) [12]: 8.48
glycan array binding signal (z-score) [13]: -0.003
glycan array binding signal (z-score) [14]: -0.405
glycan array binding signal (z-score) (Gal3S(b1-4)Glc): 1.38
glycan array binding signal (z-score) (Gal4S6S(b1-4)GlcNAc): -0.291
glycan array binding signal (z-score) (GalNAc(b1-3)Gal): 2.2
glycan array binding signal (z-score) (GalNAc(b1-4)Gal(b1-4)Glc): -0.27
glycan array binding signal (z-score) (GlcA(b1-3)GlcNAc): 0.484
glycan array binding signal (z-score) [15]: -0.535
glycan array binding signal (z-score) [16]: -0.477
glycan array binding signal (z-score) [17]: 2.28
glycan array binding signal (z-score) [18]: -0.156
glycan array binding signal (z-score) [19]: -0.017
glycan array binding signal (z-score) [20]: -0.467
glycan array binding signal (z-score) [21]: 2.15
glycan array binding signal (z-score) [22]: 0.612
glycan array binding signal (z-score) [23]: -0.45
glycan array binding signal (z-score) [24]: 0.123
glycan array binding signal (z-score) [25]: 1.79
glycan array binding signal (z-score) [26]: -0.085
glycan array binding signal (z-score) [27]: -0.364
glycan array binding signal (z-score) [28]: 0.132
glycan array binding signal (z-score) [29]: 9.08
